# Results taken from PubChem BioAssay AID2017 (National Center for Advancing Translational Sciences (NCATS), 2009).
# Inconclusive results are not listed. The source made the active and inactive calls. Calls come from the whole dose curve; as a rule, active = well fitted curve in the direction sought with a large enough effect; inconclusive = small, poorly fitted or top-dose-only effect, or another doubt; inactive = no such curve, though single readings can be large or run the other way.
# Target: 4-diphosphocytidyl-2-C-methyl-D-erythritol kinase, chloroplastic (Arabidopsis thaliana) (UniProt O81014)
# Experiment: Confirmatory Assay for Inhibitors of Human Galactokinase (GALK): CDP-Me assay counterscreen
# Details: ATP depletion, Kinase-Glo luminescence
# Source text: NIH Molecular Libraries Probe Production Centers Network [MLPCN] NIH Chemical Genomics Center [NCGC] MLPCN Grant: R03 MH085689-01 Assay Submitter (PI): Kent Lai (University of Utah School of Medicine, 50 N Mario Capecchi Drive, Salt Lake City, UT 84132) NCGC Assay Overview The GHMP kinase family is a unique class of important enzymes that plays an essential role in many metabolic processes. It contains more than 170 protein members among which are the galactokinase (GALK) and the CMK enzymes. GALK plays a crucial role in galactose processing and is a potential therapeutic target for Classic Galactosemia (OMIM: 230400). CMK is involved for the non-mevalonate synthesis of isoprenoids precursors and natural products like sterols or ubiquinones which are important to many biological functions. […]
# NCGC Assay Protocol Summary: Three uL/well of substrate solution (15 uM ATP, 30 uM CDP-ME, 20 mM HEPES pH8.0, 5 mM MgCl2, 40 mM KCl, 1 mM DTT, 0.01% BSA final concentration) was dispensed into 1536-well, assay plates (Greiner, solid white medium-binding plates) with Aurora Discovery BioRAPTR Flying Reagent Dispenser (FRD; Beckton-Dickenson). […] After 1 min, luminescence was detected with the ViewLux plate reader (Perkin Elmer, Waltham, MA) using a 1 sec exposure time and 2x binning settings.
# Sequence of 4-diphosphocytidyl-2-C-methyl-D-erythritol kinase, chloroplastic (Arabidopsis thaliana) (O81014 whole entry, looked up): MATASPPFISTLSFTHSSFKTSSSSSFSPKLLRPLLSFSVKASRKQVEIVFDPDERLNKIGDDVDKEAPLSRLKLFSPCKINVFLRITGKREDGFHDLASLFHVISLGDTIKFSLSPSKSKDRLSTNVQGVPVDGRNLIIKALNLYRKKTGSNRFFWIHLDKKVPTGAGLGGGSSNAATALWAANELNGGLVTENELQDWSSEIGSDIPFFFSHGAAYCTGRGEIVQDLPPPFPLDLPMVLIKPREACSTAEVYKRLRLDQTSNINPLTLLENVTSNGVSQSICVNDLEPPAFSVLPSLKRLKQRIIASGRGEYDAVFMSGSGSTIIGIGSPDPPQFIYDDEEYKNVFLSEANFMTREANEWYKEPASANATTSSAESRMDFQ
smiles,measurement,value
COc1cc(/C=C2\C(=N)N3N=C(S(=O)(=O)CC(C)C)SC3=NC2=O)ccc1OC(=O)c1ccco1,Potency,29.8 µM (active)
